# Data as given in the supplement of paper PMC11732987, “Enantioselective OTUD7B fragment discovery through chemoproteomics screening and high-throughput optimisation” (Communications Chemistry, 2025).
# Values without a mark were called inactive.
# What was measured:
# Assay in all cases: log2 ratio of Biotin-Ahx-Ub-VS probe labelling (fragment/DMSO); higher = less target engagement (more negative = stronger competition), active = hit call of the paper (q ≤ 0.05, log2 ratio ≤ -1)
# Conditions in all cases: compound concentration: 200 uM; treatment time: 3 h
# OTUD6B = biological target: T1, OTUD6B (UniProt Q8N6M0)
# T1 sequence (whole entry): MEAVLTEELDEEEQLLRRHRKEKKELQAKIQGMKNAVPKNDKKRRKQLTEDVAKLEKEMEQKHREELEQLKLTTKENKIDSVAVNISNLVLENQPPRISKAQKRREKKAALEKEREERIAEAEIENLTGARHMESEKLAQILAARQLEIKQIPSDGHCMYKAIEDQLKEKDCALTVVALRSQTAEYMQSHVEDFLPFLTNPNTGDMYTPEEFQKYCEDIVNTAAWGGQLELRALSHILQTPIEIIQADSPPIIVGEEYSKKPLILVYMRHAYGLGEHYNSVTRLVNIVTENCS
# Summary of the method: (§1)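 The table lists average log2 ratios of fragment over vehicle, from an unpaired t-test on global-median-normalised Spectronaut label-free quantities. Proteins with ≥2 unique peptides were used. Samples were HEK293T lysate (495 µg) treated in triplicate with fragment at 200 µM or vehicle for 3 h, then with Biotin-Ahx-Ub-VS (0.5 µM final) for 1 h, with labelled DUBs NeutrAvidin-enriched and run by diaPASEF LC-MS/MS.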
# OTUD7B = biological target: T2, OTUD7B (UniProt Q6GQQ9)
# T2 sequence (whole entry): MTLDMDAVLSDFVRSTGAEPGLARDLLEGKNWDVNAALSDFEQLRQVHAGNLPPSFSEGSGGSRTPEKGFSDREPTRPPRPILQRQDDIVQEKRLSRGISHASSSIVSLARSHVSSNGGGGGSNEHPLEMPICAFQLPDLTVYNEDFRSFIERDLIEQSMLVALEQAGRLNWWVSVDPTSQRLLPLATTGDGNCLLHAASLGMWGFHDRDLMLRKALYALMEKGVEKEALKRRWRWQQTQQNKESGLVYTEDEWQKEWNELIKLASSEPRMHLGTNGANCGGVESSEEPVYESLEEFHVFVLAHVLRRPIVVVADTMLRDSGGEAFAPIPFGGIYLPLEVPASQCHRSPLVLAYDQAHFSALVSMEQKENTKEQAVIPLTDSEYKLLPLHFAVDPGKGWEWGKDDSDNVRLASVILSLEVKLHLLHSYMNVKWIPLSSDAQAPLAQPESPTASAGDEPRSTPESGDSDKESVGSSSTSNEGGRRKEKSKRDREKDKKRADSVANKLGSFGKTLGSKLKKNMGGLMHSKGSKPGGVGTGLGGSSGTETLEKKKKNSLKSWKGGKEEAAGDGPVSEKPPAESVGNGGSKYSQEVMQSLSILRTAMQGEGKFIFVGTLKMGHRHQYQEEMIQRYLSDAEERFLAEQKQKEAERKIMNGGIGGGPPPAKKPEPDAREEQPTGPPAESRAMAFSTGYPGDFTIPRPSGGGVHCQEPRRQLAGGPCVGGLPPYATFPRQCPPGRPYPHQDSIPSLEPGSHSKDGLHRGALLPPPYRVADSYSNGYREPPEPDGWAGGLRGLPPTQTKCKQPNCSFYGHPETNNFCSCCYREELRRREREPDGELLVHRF
# Summary of the method: as §1
# PRPF8 = PRPF8 (UniProt Q6P2Q9)
# Summary of the method: as §1
# PSMD7 = biological target: T3, PSMD7 (UniProt P51665)
# T3 sequence (whole entry): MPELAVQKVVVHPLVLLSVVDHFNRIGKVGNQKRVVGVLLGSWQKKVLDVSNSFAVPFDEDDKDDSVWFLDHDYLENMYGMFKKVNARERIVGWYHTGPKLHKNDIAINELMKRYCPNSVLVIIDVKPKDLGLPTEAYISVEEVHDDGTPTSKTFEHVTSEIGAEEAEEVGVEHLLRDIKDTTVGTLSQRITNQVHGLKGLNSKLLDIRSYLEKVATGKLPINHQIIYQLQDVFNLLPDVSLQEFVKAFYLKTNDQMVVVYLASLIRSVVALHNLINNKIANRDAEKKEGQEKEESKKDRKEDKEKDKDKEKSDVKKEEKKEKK
# Summary of the method: as §1
# UCHL1 = UCHL1 (UniProt P09936)
# Summary of the method: as §1
# UCHL3 = biological target: T4, UCHL3 (UniProt P15374)
# T4 sequence (whole entry): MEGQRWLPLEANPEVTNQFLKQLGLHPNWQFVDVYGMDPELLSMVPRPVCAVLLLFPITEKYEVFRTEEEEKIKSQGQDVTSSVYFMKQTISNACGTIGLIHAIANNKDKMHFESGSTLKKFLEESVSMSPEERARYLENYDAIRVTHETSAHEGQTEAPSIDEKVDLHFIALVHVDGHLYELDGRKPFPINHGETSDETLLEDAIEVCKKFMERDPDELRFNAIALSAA
# Summary of the method: as §1
# UCHL5 = biological target: T5, UCHL5 (UniProt Q9Y5K5)
# T5 sequence (whole entry): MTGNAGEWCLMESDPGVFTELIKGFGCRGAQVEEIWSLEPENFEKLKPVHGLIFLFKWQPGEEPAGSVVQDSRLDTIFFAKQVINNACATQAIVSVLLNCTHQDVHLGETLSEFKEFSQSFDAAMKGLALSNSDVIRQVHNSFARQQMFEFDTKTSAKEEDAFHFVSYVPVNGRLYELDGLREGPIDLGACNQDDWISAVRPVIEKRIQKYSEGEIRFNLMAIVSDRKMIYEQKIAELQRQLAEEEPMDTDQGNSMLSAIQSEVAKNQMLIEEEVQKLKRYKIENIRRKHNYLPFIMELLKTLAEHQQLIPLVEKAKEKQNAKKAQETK
# Summary of the method: as §1
# USP10 = USP10 (UniProt Q14694)
# Summary of the method: as §1
# USP15 = biological target: T6, USP15 (UniProt Q9Y4E8)
# T6 sequence (whole entry): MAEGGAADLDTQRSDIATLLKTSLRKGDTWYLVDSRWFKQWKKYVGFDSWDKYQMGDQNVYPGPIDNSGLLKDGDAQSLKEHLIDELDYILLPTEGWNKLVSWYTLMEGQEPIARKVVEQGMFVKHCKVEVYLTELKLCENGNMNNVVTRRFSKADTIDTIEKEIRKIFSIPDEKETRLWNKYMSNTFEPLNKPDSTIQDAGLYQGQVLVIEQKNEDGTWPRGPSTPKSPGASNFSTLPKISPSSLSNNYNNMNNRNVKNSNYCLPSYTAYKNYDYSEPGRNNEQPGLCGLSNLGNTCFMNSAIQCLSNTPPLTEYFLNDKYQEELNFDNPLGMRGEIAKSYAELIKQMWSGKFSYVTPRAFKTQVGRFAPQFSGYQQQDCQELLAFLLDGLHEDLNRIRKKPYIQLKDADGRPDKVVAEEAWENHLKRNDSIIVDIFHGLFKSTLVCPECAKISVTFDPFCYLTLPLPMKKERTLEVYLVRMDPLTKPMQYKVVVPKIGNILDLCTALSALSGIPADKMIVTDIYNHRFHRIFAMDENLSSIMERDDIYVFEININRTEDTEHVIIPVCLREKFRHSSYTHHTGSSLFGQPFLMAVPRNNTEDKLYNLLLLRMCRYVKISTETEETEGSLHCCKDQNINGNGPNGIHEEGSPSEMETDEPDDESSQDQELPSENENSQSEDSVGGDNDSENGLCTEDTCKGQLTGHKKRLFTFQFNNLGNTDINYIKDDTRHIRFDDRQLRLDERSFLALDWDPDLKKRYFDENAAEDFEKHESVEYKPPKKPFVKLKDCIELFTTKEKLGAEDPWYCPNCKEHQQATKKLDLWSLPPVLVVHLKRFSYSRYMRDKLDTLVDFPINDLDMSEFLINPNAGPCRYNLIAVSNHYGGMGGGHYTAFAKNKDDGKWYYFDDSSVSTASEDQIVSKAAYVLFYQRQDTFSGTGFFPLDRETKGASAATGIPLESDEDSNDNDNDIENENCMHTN
# Summary of the method: as §1
# USP16 = USP16 (UniProt Q9Y5T5)
# Summary of the method: as §1
# USP10, sequence (Q14694 whole entry): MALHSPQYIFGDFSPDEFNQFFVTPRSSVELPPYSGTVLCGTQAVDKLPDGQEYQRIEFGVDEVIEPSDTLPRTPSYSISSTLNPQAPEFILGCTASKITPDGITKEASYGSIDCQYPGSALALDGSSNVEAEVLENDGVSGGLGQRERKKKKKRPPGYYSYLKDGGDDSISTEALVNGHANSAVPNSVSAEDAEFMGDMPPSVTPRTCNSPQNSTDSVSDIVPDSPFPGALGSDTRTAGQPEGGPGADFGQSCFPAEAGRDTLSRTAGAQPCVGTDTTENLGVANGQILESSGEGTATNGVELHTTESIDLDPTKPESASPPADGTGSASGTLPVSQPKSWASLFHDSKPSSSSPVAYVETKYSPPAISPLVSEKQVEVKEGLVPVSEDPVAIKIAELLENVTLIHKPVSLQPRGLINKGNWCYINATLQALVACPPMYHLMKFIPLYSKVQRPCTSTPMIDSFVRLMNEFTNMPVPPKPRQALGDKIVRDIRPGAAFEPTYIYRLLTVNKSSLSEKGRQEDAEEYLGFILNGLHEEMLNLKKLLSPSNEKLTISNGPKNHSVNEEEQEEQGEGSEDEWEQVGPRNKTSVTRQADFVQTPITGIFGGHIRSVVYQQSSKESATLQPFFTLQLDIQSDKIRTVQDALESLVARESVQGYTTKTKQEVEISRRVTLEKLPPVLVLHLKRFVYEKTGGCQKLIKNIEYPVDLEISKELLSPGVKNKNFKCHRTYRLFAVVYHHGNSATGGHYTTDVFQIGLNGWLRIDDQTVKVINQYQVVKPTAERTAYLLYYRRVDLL
# UCHL1, sequence (P09936 whole entry, looked up): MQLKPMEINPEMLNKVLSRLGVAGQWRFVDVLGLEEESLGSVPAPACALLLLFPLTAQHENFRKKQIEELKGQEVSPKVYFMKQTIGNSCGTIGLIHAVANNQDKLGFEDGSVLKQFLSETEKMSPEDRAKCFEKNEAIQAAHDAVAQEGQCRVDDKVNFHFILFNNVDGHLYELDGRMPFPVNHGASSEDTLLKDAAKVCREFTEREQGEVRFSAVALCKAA
# USP16, sequence (Q9Y5T5 whole entry, looked up): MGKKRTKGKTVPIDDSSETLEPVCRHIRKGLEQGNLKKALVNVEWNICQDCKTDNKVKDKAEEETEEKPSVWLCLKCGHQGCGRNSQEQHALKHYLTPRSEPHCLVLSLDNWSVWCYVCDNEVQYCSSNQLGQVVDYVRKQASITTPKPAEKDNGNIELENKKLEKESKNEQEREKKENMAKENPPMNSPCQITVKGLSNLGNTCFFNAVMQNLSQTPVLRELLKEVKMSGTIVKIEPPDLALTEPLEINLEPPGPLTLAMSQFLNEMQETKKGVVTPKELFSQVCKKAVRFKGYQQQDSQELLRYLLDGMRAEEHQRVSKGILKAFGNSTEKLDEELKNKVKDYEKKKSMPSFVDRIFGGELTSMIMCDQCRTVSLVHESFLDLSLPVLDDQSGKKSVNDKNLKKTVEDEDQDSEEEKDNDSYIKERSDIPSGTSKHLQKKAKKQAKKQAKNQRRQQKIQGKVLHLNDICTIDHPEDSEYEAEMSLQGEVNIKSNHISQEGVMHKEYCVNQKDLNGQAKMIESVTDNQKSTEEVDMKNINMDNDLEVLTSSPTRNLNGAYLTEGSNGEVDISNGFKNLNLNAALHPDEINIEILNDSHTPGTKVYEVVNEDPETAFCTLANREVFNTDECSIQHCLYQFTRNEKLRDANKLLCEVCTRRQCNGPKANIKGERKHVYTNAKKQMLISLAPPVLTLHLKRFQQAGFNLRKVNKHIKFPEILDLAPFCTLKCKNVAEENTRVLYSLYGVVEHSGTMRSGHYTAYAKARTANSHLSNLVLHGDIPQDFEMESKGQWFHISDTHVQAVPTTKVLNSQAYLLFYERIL
smiles,measurement,setting,value
CN1c2ccccc2C(NC(=O)CCl)CS1(=O)=O (stereo not given),log2 ratio of Biotin-Ahx-Ub-VS probe labelling,OTUD6B,-0.0927
same,log2 ratio of Biotin-Ahx-Ub-VS probe labelling,OTUD7B,-2.41 (active)
same,log2 ratio of Biotin-Ahx-Ub-VS probe labelling,PRPF8,0.0667
same,log2 ratio of Biotin-Ahx-Ub-VS probe labelling,PSMD7,-0.189
same,log2 ratio of Biotin-Ahx-Ub-VS probe labelling,UCHL1,-1.69 (active)
same,log2 ratio of Biotin-Ahx-Ub-VS probe labelling,UCHL3,0.316
same,log2 ratio of Biotin-Ahx-Ub-VS probe labelling,UCHL5,-0.387
same,log2 ratio of Biotin-Ahx-Ub-VS probe labelling,USP10,0.128
same,log2 ratio of Biotin-Ahx-Ub-VS probe labelling,USP15,-0.212
same,log2 ratio of Biotin-Ahx-Ub-VS probe labelling,USP16,-0.411
